In PubChem BioAssay (Tox21):
Records with an inconclusive call do not appear. The source made the active and inactive calls. Unless noted, calls come from the whole dose curve; as a rule, active = well fitted curve in the direction sought with a large enough effect in the repeat runs; inconclusive = weak or mixed curves; inactive = no such curve, though single readings can be large; an effect the other way counts as inactive or inconclusive.

Experiments:
[1] = qHTS assay to identify small molecule antagonists of the thyroid receptor (TR) signaling pathway - cell viability counter screen (AID 743064); note: nearly all actives have a fitted effect of over 50% in size
Method in brief: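 Compounds were tested on GH3.TRE-Luc cells in the presence of T3 at 1 nM final. Following 23.5 h at 37 °C, cell viability was quantified by CellTiter-Fluor.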

[2] = qHTS assay to identify small molecule antagonists of the thyroid receptor (TR) signaling pathway (AID 743065); note: series mostly up to about 70 µM; nearly all actives have a fitted effect of over 55% in size
Method in brief: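 GH3.TRE-Luc rat pituitary cells carrying two TR response elements driving luciferase were plated for 4 h, given compound plus 1 nM T3 (final), and incubated 23.5 h at 37 C. ONE-Glo luminescence measured reporter inhibition; CellTiter-Fluor fluorescence tracked cytotoxicity.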

[3] = system: thyroid hormone receptor (rat, GH3 cells); assay: qHTS assay to identify small molecule agonists of the thyroid receptor (TR) signaling pathway (AID 743066; calls by dose curve)
[4] = qHTS assay to identify small molecule antagonists of the estrogen receptor alpha (ER-alpha) signaling pathway - cell viability counter screen (AID 743074; calls by dose curve;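 note: HEK293 cells carrying ER-alpha-UAS-bla reporter stimulated with 17beta-estradiol; nearly all actives have a fitted effect of over 45% in size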)
[5] = qHTS assay to identify small molecule antagonists of the estrogen receptor alpha (ER-alpha) signaling pathway using the BG1 cell line - cell viability counter screen (AID 743081);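 note: compound given together with 17beta-estradiol as the ER stimulus; series mostly up to about 70 µM; nearly all actives have a fitted effect of over 45% in size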
Aromatase (Homo sapiens) = Aromatase (Homo sapiens) (UniProt P11511); assay: qHTS assay to identify aromatase inhibitors (AID 743083); note: series mostly up to about 70 µM; nearly all actives have a fitted effect of over 55% in size
Sequence of Aromatase (Homo sapiens) (P11511 whole entry, looked up): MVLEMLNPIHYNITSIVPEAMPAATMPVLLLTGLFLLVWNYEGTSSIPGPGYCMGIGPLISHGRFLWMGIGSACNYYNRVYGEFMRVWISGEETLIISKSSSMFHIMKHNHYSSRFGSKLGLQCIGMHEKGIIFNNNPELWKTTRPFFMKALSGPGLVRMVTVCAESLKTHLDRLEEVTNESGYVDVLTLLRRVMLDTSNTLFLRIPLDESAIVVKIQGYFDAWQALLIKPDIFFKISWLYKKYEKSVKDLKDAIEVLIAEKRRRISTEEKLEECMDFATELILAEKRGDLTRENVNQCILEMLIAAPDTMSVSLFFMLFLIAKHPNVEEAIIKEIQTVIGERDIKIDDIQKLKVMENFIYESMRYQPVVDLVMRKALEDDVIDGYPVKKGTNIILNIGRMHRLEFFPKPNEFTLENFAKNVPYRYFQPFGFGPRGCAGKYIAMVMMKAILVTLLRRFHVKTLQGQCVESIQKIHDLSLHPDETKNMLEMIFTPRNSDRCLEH

[6] = qHTS assay to identify aromatase inhibitors - cell viability counter screen (AID 743084);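 note: cells stimulated with testosterone during compound exposure; nearly all actives have a fitted effect of over 55% in size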
[7] = qHTS assay to identify small molecule that activate the aryl hydrocarbon receptor (AhR) signaling pathway - cell viability counter screen (AID 743086);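 note: HepG2 liver cells carrying the AhR DRE luciferase reporter; series mostly up to about 70 µM; nearly all actives have a fitted effect of over 45% in size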
Method in brief: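 HepG2-AhR-luc (HG2L7.5c1) cells, 4000/well, were preincubated 5 h at 37C, exposed to compound in qHTS format for 24 hr at 37C, then given CellTiter-Fluor for 30 min; viability was read as fluorescence in the reporter wells.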

[8] = qHTS assay to identify small molecule antagonists of the peroxisome proliferator-activated receptor gamma (PPARg) signaling pathway - cell viability counter screen (AID 743194); note: nearly all actives have a fitted effect of over 55% in size
Method in brief: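 PPARg-UAS-bla HEK293H cells were plated, rested 5 h at 37 C, then treated with compounds plus rosiglitazone (50 nM final) for 17 h at 37 C; viability was then read by CellTiter-Glo luminescence after 30 min at room temperature.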

[9] = qHTS assay for small molecule agonists of the antioxidant response element (ARE) signaling pathway - cell viability counter screen (AID 743203; calls by dose curve; note: nearly all actives have a fitted effect of over 55% in size)
Method in brief: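 Seeded at 2,000 cells/well, ARE-bla HepG2 cells were incubated 5 hrs before compound addition. After 16 hrs of treatment at 37C with 5% CO2, CellTiter-Glo reagent was added and luminescence read 30 min later.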

[10] = qHTS assay for small molecule activators of the heat shock response signaling pathway - cell viability counter screen (AID 743209); note: nearly all actives have a fitted effect of over 50% in size
Method in brief: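 First, HSE-bla HeLa cells were seeded at 1500 cells/well and kept overnight at 37 C. Next, compounds were pinned in and incubated 5 h. After the FRET substrate step, CellTiter-Glo was added and luminescence read 30 min later.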

[11] = qHTS assay for small molecule activators of the heat shock response signaling pathway (AID 743210; active = well fitted activation curve with a large enough effect in the signal ratio in the repeat runs, with a control signal flat, not every such curve was filed as active; the % refers to the signal ratio; note: series mostly up to about 63 µM)
Method in brief: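 HSE-bla HeLa cells (beta-lactamase reporter under heat shock response elements) were exposed to compounds for 5 h at 37 C, then loaded with LiveBLAzer B/G FRET substrate for 2.5 h at room temperature before fluorescence reading.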

[12] = target: Peroxisome proliferator-activated receptor gamma (Homo sapiens) (UniProt P37231); assay: qHTS assay to identify small molecule agonists of the peroxisome proliferator-activated receptor gamma (PPARg) signaling pathway (AID 743094; active = well fitted activation curve with a large enough effect in the signal ratio in the repeat runs, not every such curve was filed as active; the % refers to the signal ratio)
Sequence of Peroxisome proliferator-activated receptor gamma (Homo sapiens) (P37231 whole entry, looked up): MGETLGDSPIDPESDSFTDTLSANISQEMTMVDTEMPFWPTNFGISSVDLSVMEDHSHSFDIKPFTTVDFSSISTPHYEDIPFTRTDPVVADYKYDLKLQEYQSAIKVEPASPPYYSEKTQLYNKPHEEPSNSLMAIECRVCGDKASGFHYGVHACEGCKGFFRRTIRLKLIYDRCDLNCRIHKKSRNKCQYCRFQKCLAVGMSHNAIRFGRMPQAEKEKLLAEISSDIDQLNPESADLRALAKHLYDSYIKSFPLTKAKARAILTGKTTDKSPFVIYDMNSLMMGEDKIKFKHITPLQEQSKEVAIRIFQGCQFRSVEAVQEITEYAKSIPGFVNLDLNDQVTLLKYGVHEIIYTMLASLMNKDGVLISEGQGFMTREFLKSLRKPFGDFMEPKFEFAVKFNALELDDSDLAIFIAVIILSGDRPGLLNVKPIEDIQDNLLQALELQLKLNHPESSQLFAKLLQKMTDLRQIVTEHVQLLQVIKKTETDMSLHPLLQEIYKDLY
Method in brief: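 Quantitative HTS agonist mode: stable HEK293H line with UAS-beta-lactamase reporter under PPARg control, 17 h compound exposure at 37C, fluorescence after 1 h FRET substrate loading at room temperature.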

[13] = qHTS assay for small molecule agonists of the antioxidant response element (ARE) signaling pathway (AID 743202; active = well fitted activation curve with a large enough effect in the signal ratio in the repeat runs, not every such curve was filed as active; the % refers to the signal ratio)
Method in brief: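 Read-out: LiveBLAzer B/G FRET substrate fluorescence after 2 h at room temperature, following 16 h compound treatment at 37 C of HepG2 cells carrying an ARE-driven beta-lactamase reporter.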

[14] = target: Peroxisome proliferator-activated receptor gamma (Homo sapiens) (UniProt P37231); assay: qHTS assay to identify small molecule antagonists of the peroxisome proliferator-activated receptor gamma (PPARg) signaling pathway (AID 743191; calls by dose curve; note: series mostly up to about 63 µM; nearly all actives have a fitted effect of over 30% in size)
Method in brief: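 GeneBLAzer PPARg UAS-bla HEK293H cells carrying a UAS-driven beta-lactamase reporter were plated at 3000 cells/well, preincubated 5 h at 37C, then given compound for 17 h at 37C; LiveBLAzer B/G FRET substrate was read after 1 h at room temperature.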

[15] = target: Aryl hydrocarbon receptor (Homo sapiens) (UniProt P35869); assay: qHTS assay to identify small molecule that activate the aryl hydrocarbon receptor (AhR) signaling pathway (AID 743085); note: nearly all actives have a fitted effect of over 15% in size; note: potency is the fitted concentration of half-maximal effect;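 for activation: HG2L7.5c1 human HepG2 liver cells with stably integrated DRE-driven firefly reporter; series mostly up to about 70 µM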
Sequence of Aryl hydrocarbon receptor (Homo sapiens) (P35869 whole entry, looked up): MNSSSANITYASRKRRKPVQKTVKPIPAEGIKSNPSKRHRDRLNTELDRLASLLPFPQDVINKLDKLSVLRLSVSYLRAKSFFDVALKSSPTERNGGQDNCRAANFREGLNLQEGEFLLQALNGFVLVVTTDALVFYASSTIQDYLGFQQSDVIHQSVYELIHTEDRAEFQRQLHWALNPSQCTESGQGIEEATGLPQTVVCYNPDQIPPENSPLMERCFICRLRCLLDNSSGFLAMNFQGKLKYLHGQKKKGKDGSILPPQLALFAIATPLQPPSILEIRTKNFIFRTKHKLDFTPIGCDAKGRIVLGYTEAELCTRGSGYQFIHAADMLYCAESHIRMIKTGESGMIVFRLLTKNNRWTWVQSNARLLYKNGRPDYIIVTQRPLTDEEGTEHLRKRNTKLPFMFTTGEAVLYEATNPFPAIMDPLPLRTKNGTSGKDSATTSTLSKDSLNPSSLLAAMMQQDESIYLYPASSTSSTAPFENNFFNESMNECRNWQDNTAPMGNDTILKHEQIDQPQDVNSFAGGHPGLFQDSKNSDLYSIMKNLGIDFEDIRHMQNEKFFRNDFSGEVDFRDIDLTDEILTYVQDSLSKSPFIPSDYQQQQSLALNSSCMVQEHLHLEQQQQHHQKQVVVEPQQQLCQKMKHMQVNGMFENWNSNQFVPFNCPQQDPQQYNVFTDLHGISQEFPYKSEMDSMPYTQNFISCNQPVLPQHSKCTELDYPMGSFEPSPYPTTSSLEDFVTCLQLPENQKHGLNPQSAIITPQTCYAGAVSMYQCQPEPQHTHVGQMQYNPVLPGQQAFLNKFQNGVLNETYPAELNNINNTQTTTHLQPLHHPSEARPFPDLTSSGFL
Method in brief: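 24 h compound exposure, 37C, HepG2-derived HG2L7.5c1 cells with DRE-responsive luciferase. Readouts: fluorescence viability, then luminescence at room temperature after 30 min.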

Measured: Potency

Nc1ccccn1
not listed: [12] | [13] | [14] | [15]
inactive: all other assays above

COc1cc(C)nc(-n2nc(C)cc2OC)n1
not listed: [11] | [14] | [15]
inactive: all other assays above

CCCc1nn(C)c2c(=O)[nH]c(-c3cc(S(=O)(=O)N4CCN(C)CC4)ccc3OCC)nc12
not listed: [8] | [15]
inactive: all other assays above

CC(C)(C#N)Nc1nc(Cl)nc(NC2CC2)n1
not listed: [15]
inactive: all other assays above

OCCc1ccccn1
not listed: [12] | [14] | [15]
inactive: all other assays above

O=C(c1ccccc1)C1(O)CCCCC1
not listed: [12] | [13]
inactive: all other assays above

Nc1ccncc1N
active: [15] 2660 nM
not listed: [12]
inactive: all other assays above

c1ccc(CCc2ccccc2)cc1
not listed: [8] | [12] | [13] | [15]
inactive: all other assays above
